Experimental data from the supplement of paper PMC8728848.
The full list was thinned out, with the strongest signals kept by preference.

B1: Neuropilin-2 (Homo sapiens), O60462 (protein)
chain: MDMFPLTWVFLALYFSRHQVRGQPDPPCGGRLNSKDAGYITSPGYPQDYPSHQNCEWIVYAPEPNQKIVLNFNPHFEIEKHDCKYDFIEIRDGDSESADLLGKHCGNIAPPTIISSGSMLYIKFTSDYARQGAGFSLRYEIFKTGSEDCSKNFTSPNGTIESPGFPEKYPHNLDCTFTILAKPKMEIILQFLIFDLEHDPLQVGEGDCKYDWLDIWDGIPHVGPLIGKYCGTKTPSELRSSTGILSLTFHTDMAVAKDGFSARYYLVHQEPLENFQCNVPLGMESGRIANEQISASSTYSDGRWTPQQSRLHGDDNGWTPNLDSNKEYLQVDLRFLTMLTAIATQGAISRETQNGYYVKSYKLEVSTNGEDWMVYRHGKNHKVFQANNDATEVVLNKLHAPLLTRFVRIRPQTWHSGIALRLELFGCRVTDAPCSNMLGMLSGLIADSQISASSTQEYLWSPSAARLVSSRSGWFPRIPQAQPGEEWLQVDLGTPKTVKGVIIQGARGGDSITAVEARAFVRKFKVSYSLNGKDWEYIQDPRTQQPKLFEGNMHYDTPDIRRFDPIPAQYVRVYPERWSPAGIGMRLEVLGCDWTDSKPTVETLGPTVKSEETTTPYPTEEEATECGENCSFEDDKDLQLPSGFNCNFDFLEEPCGWMYDHAKWLRTTWASSSSPNDRTFPDDRNFLRLQSDSQREGQYARLISPPVHLPRSPVCMEFQYQATGGRGVALQVVREASQESKLLWVIREDQGGEWKHGRIILPSYDMEYQIVFEGVIGKGRSGEIAIDDIRISTDVPLENCMEPISAFAGENFKVDIPEIHEREGYEDEIDDEYEVDWSNSSSATSGSGAPSTDKEKSWLYTLDPILITIIAMSSLGVLLGATCAGLLLYCTCSYSGLSSRSCTTLENYNFELYDGLKHKVKMNHQKCCSEA
B2: Flo11 (Saccharomyces cerevisiae), P08640 (protein)
chain: MQRPFLLAYLVLSLLFNSALGFPTALVPRGSSEGTSCNSIVNGCPNLDFNWHMDQQNIMQYTLDVTSVSWVQDNTYQITIHVKGKENIDLKYLWSLKIIGVTGPKGTVQLYGYNENTYLIDNPTDFTATFEVYATQDVNSCQVWMPNFQIQFEYLQGSAAQYASSWQWGTTSFDLSTGCNNYDNQGHSQTDFPGFYWNIDCDNNCGGTKSSTTTSSTSESSTTTSSTSESSTTTSSTSESSTTTSSTSESSTSSSTTAPATPTTTSCTKEKPTPPTTTSCTKEKPTPPHHDTTPCTKKKTTTSKTCTKKTTTPVPTPSSSTTESSSAPVPTPSSSTTESSSAPVTSSTTESSSAPVPTPSSSTTESSSAPVTSSTTESSSAPVTSSTTESSSAPVPTPSSSTTESSSAPVTSSTTESSSAPVTSSTTESSSAPVTSSTTESSSAPVTSSTTESSSAPVPTPSSSTTESSSAPVTSSTTESSSAPVPTPSSSTTESSSAPVTSSTTESSSAPVPTPSSSTTESSSAPAPTPSSSTTESSSAPVTSSTTESSSAPVPTPSSSTTESSSTPVTSSTTESSSAPVPTPSSSTTESSSAPVPTPSSSTTESSSAPAPTPSSSTTESSSAPVTSSTTESSSAPVPTPSSSTTESSSAPVPTPSSSTTESSSAPVPTPSSSTTESSSAPVTSSTTESSSAPVTSSTTESSSAPVPTPSSSTTESSSAPVPTPSSSTTESSSAPVPTPSSSTTESSSAPVTSSTTESSSAPVPTPSSSTTESSSAPVPTPSSSTTESSSAPVPTPSSSTTESSVAPVPTPSSSSNITSSAPSSTPFSSSTESSSVPVPTPSSSTTESSSAPVSSSTTESSVAPVPTPSSSSNITSSAPSSIPFSSTTESFSTGTTVTPSSSKYPGSQTETSVSSTTETTIVPTKTTTSVTTPSTTTITTTVCSTGTNSAGETTSGCSPKTVTTTVPTTTTTSVTTSSTTTITTTVCSTGTNSAGETTSGCSPKTITTTVPCSTSPSETASESTTTSPTTPVTTVVSTTVVTTEYSTSTKPGGEITTTFVTKNIPTTYLTTIAPTPSVTTVTNFTPTTITTTVCSTGTNSAGETTSGCSPKTVTTTVPCSTGTGEYTTEATTLVTTAVTTTVVTTESSTGTNSAGKTTTGYTTKSVPTTYVTTLAPSAPVTPATNAVPTTITTTECSAATNAAGETTSVCSAKTIVSSASAGENTAPSATTPVTTAIPTTVITTESSVGTNSAGETTTGYTTKSIPTTYITTLIPGSNGAKNYETVATATNPISIKTTSQLATTASASSVAPVVTSPSLTGPLQSASGSAVATYSVPSISSTYQGAANIKVLGNFMWLLLALPVVF

What was measured:
Test in all cases: glycan array binding signal (z-score within array); higher = stronger binding
Settings in all cases: glycan notation: IUPAC condensed, linker removed
[1] = molecular target: Fuc(a1-2)Gal(b1-3)GalNAc(b1-3)Gal
In short: (§1)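 Glycan array data were curated from 3228 arrays in the Consortium for Functional Glycomics database and kept only where the protein sequence was available. Glycan names were converted to IUPAC-condensed notation, and columns mapping to the same glycan were averaged. The binding signal is a within-array Z-score, averaged across arrays of the same protein sequence at different concentrations or buffers and across linkers. Negative Z-scores can be read as non-binding.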

[2] = molecular target: Fuc(a1-2)Gal(b1-4)GlcNAc(b1-2)Man(a1-3)[Fuc(a1-2)Gal(b1-4)GlcNAc(b1-2)Man(a1-6)]Man(b1-4)GlcNAc(b1-4)GlcNAc
In short: as §1

[3] = molecular target: Fuc(a1-2)Gal(b1-4)[Fuc(a1-3)]GlcNAc
In short: as §1

[4] = molecular target: Fuc(a1-2)[GalNAc(a1-3)]Gal(b1-3)GlcNAc(b1-2)Man(a1-3)[Fuc(a1-2)[GalNAc(a1-3)]Gal(b1-3)GlcNAc(b1-2)Man(a1-6)]Man(b1-4)GlcNAc(b1-4)GlcNAc
In short: as §1

[5] = molecular target: Fuc(a1-2)[GalNAc(a1-3)]Gal(b1-4)Glc
In short: as §1

[6] = molecular target: Fuc(a1-3)[Gal(b1-4)]Glc6S
In short: as §1

[7] = molecular target: Fuc(a1-3)[Gal(b1-4)]GlcNAc(b1-4)Gal(b1-4)[Fuc(a1-3)]GlcNAc(b1-4)Gal(b1-4)[Fuc(a1-3)]GlcNAc
In short: as §1

[8] = molecular target: Fuc(a1-3)[Gal3S(b1-4)]Glc6S
In short: as §1

[9] = molecular target: Fuc(a1-3)[Gal3S(b1-4)]GlcNAc
In short: as §1

[10] = molecular target: Gal(b1-3)GalNAc(a1-3)[Fuc(a1-2)]Gal(b1-4)Glc
In short: as §1

[11] = molecular target: Gal(b1-3)[Fuc(a1-4)]GlcNAc
In short: as §1

[12] = molecular target: Gal(b1-3)[Fuc(a1-4)]GlcNAc(b1-2)Man(a1-3)[Gal(b1-3)[Fuc(a1-4)]GlcNAc(b1-2)Man(a1-6)]Man(b1-4)GlcNAc(b1-4)GlcNAc
In short: as §1

[13] = molecular target: Gal(b1-4)GlcNAc(b1-3)Gal(b1-3)GlcNAc
In short: as §1

[14] = molecular target: Gal3S4S(b1-4)GlcNAc
In short: as §1

[15] = molecular target: GalNAc(b1-4)GlcNAc
In short: as §1

[16] = molecular target: GlcNAc(a1-4)Gal(b1-3)GlcNAc
In short: as §1

[17] = molecular target: GlcNAc(a1-4)Gal(b1-4)GalNAc
In short: as §1

[18] = molecular target: GlcNAc(a1-4)Gal(b1-4)GlcNAc(b1-3)Gal(b1-4)Glc
In short: as §1

[19] = molecular target: GlcNAc(a1-4)Gal(b1-4)GlcNAc(b1-3)Gal(b1-4)[Fuc(a1-3)]GlcNAc(b1-3)Gal(b1-4)[Fuc(a1-3)]GlcNAc
In short: as §1

[20] = molecular target: GlcNAc(b1-4)GlcNAc
In short: as §1

[21] = molecular target: Man(a1-2)Man(a1-2)Man(a1-6)[Man(a1-3)]Man
In short: as §1

[22] = molecular target: Man(a1-2)Man(a1-3)[Man(a1-2)Man(a1-6)]Man
In short: as §1

[23] = molecular target: Man(a1-2)Man(a1-3)[Man(a1-2)Man(a1-6)]Man(a1-6)[Man(a1-2)Man(a1-2)Man(a1-3)]Man
In short: as §1

[24] = molecular target: Neu5Ac(a2-3)Gal(b1-4)GlcNAc(b1-2)Man(a1-3)[Neu5Ac(a2-6)Gal(b1-4)GlcNAc(b1-2)Man(a1-6)]Man(b1-4)GlcNAc(b1-4)GlcNAc
In short: as §1

[25] = molecular target: Neu5Ac(a2-3)Gal(b1-4)GlcNAc(b1-6)[Neu5Ac(a2-3)Gal(b1-3)]GalNAc
In short: as §1

[26] = molecular target: Neu5Ac(a2-3)Gal(b1-4)[Fuc(a1-3)]GlcNAc(b1-3)Gal
In short: as §1

[27] = molecular target: Neu5Ac(a2-3)Gal(b1-4)[Fuc(a1-3)]GlcNAc(b1-3)Gal(b1-4)GlcNAc
In short: as §1

[28] = molecular target: Neu5Ac(a2-3)GalNAc(b1-4)GlcNAc
In short: as §1

[29] = molecular target: Neu5Ac(a2-3)[GalNAc(b1-4)]Gal(b1-4)Glc
In short: as §1

[30] = molecular target: Neu5Ac(a2-6)Gal(b1-4)Glc
In short: as §1

[31] = molecular target: Neu5Ac(a2-3)Gal(b1-3)GalNAc6S
In short: as §1

[32] = molecular target: Neu5Ac(a2-3)Gal(b1-4)GlcNAc6S
In short: as §1

[33] = molecular target: Neu5Ac(a2-3)Gal(b1-4)[Fuc(a1-3)]GlcNAc(b1-3)GalNAc
In short: as §1

[34] = molecular target: Neu5Ac(a2-6)Gal(b1-4)GlcNAc(b1-3)Gal(b1-4)GlcNAc(b1-3)Gal(b1-4)GlcNAc
In short: as §1

[35] = molecular target: Neu5Ac(a2-6)Gal(b1-4)GlcNAc(b1-3)Gal(b1-4)[Fuc(a1-3)]GlcNAc(b1-3)Gal(b1-4)[Fuc(a1-3)]GlcNAc
In short: as §1

[36] = molecular target: Neu5Ac(a2-6)Gal(b1-4)GlcNAc6S
In short: as §1

[37] = molecular target: Neu5Gc(b2-6)Gal(b1-4)GlcNAc
In short: as §1

Binder | glycan array binding signal (z-score) [1] | glycan array binding signal (z-score) [2] | glycan array binding signal (z-score) [3] | glycan array binding signal (z-score) [4] | glycan array binding signal (z-score) [5] | glycan array binding signal (z-score) [6] | glycan array binding signal (z-score) [7] | glycan array binding signal (z-score) [8] | glycan array binding signal (z-score) [9] | glycan array binding signal (z-score) [10] | glycan array binding signal (z-score) [11] | glycan array binding signal (z-score) [12] | glycan array binding signal (z-score) [13] | glycan array binding signal (z-score) [14] | glycan array binding signal (z-score) [15] | glycan array binding signal (z-score) [16] | glycan array binding signal (z-score) [17] | glycan array binding signal (z-score) [18] | glycan array binding signal (z-score) [19] | glycan array binding signal (z-score) [20] | glycan array binding signal (z-score) [21] | glycan array binding signal (z-score) [22] | glycan array binding signal (z-score) [23] | glycan array binding signal (z-score) [24] | glycan array binding signal (z-score) [25] | glycan array binding signal (z-score) [26] | glycan array binding signal (z-score) [27] | glycan array binding signal (z-score) [28] | glycan array binding signal (z-score) [29] | glycan array binding signal (z-score) [30] | glycan array binding signal (z-score) [31] | glycan array binding signal (z-score) [32] | glycan array binding signal (z-score) [33] | glycan array binding signal (z-score) [34] | glycan array binding signal (z-score) [35] | glycan array binding signal (z-score) [36] | glycan array binding signal (z-score) [37]
B1 | 1.26 | 3.21 | 0.117 | -0.324 | -0.637 | 0.81 | -0.508 | 6.67 | 0.282 | -0.835 | 0.255 | 5.64 | -0.249 | -0.032 | -0.284 | 1.66 | 6.59 | 1.04 | 10.4 | -0.129 | -0.323 | -0.496 | -0.552 | -0.501 | -0.664 | -0.587 | 3.79 | 0.369 | -0.339 | 0.038 | – | – | – | – | – | – | –
B2 | – | – | – | – | – | – | – | – | – | – | – | – | – | – | – | – | – | – | – | – | – | – | – | – | – | – | 2.91 | – | – | – | -0.833 | 0.179 | 3.06 | -0.252 | 0.359 | -0.192 | 0.414
